The source of these data is PubChem BioAssay (NCI).

Some test systems named below: SR leukemia; RPMI-8226 leukemia; OVCAR-8 ovarian; OVCAR-5 ovarian; OVCAR-4 ovarian; SK-OV-3 ovarian; IGROV1 ovarian; OVCAR-3 ovarian; HS 578T breast; NCI/ADR-RES ovarian; T-47D breast; BT-549 breast; MDA-MB-435 melanoma; SW-620 colon; MCF7 breast; HCC-2998 colon; KM12 colon; MDA-MB-468 breast; HCT-116 colon.
Holding throughout (experiment): NCI-60 one-dose screen, 48 h (100 = growth as untreated, 0 = no growth, -100 = all killed)
Common to all, as to details: 10 µM unless noted

Each structure is given as a SMILES string. The panel holds about 83,000 compounds, 20% with a hit somewhere; the sample as a whole holds those more often.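 Note: values are percent growth. 100 is the growth of untreated cells, values between 100 and 0 indicate rising inhibition; between -100 and 0 indicates cell death.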 Values without a mark were called inactive. Calls of active or inactive are those of the source. Rule for the calls: active = growth percent below 10; inactive = the rest.

With `O=c1oc2ccccc2cc1-c1csc(N2N=C(c3ccccc3)CC2c2ccc(N3CCOCC3)cc2)n1` (stereo not given), the growth is 94.5% with SR leukemia; 102% in the test with RPMI-8226 leukemia; 104% in the test with OVCAR-8 ovarian; 132% in the test with OVCAR-5 ovarian; 105% with OVCAR-4 ovarian; 69.9% with SK-OV-3 ovarian. Further, the growth with IGROV1 ovarian is 123%; with OVCAR-3 ovarian, 117%; in the test with HS 578T breast, 105%; in the test on NCI/ADR-RES ovarian, 105%; in the test on T-47D breast, 91.6%; in the test on BT-549 breast, 118%. Also, the growth was 110% with MDA-MB-435 melanoma; 106% in the test on SW-620 colon; 86.5% with MCF7 breast; 121% in the test with HCC-2998 colon; 103% in the test with KM12 colon; 99.7% in the test on MDA-MB-468 breast.

On to `Cc1ccc(NC(=O)CN2CCN(c3ncnc4c3cnn4-c3ccccc3)CC2)cc1`, for which the growth was 52.6% in the test with SR leukemia; 75.8% with RPMI-8226 leukemia; 71.4% in the test with OVCAR-8 ovarian; 98% with OVCAR-5 ovarian; 82.9% with OVCAR-4 ovarian; 112% in the test with SK-OV-3 ovarian. In addition, the growth was 81.3% in the test with IGROV1 ovarian; 103% in the test on OVCAR-3 ovarian; 77.7% in the test with HS 578T breast; 79.5% in the test with NCI/ADR-RES ovarian; 78.9% with T-47D breast; 85% with BT-549 breast. Moreover, the growth in the test on MDA-MB-435 melanoma is 94.2%; with SW-620 colon, 99.9%; in the test on MCF7 breast, 74.2%; in the test on HCT-116 colon, 76.3%; in the test on HCC-2998 colon it was 102%; in the test on KM12 colon, 89.9%. Besides, in the test with MDA-MB-468 breast, the growth was 87.1%.

As for `CN(C)CCn1c2ccccc2c2nc3cc4ccccc4cc3nc21`, the growth with SR leukemia is 5.18% (active); with RPMI-8226 leukemia, 14.4%; with OVCAR-8 ovarian it was -46.8% (active); in the test with OVCAR-5 ovarian it was 8% (active); with OVCAR-4 ovarian it was 48%; in the test with SK-OV-3 ovarian, 45.5%. Moreover, the growth in the test with IGROV1 ovarian is -9.73% (active); in the test on OVCAR-3 ovarian, 46.6%; in the test on HS 578T breast it was 42.7%; with NCI/ADR-RES ovarian, -19.4% (active); with T-47D breast it was 45.3%; in the test with BT-549 breast it was 52.8%. For the same compound, the growth is -67% (active) in the test with MDA-MB-435 melanoma; -58.3% (active) in the test with SW-620 colon; -9.03% (active) in the test on MCF7 breast; -82.1% (active) with HCC-2998 colon; 4.87% (active) in the test with KM12 colon; 23.7% in the test with MDA-MB-468 breast.

Consider `Cc1cc2c(cc1Cl)C(=O)/C(=C/c1ccccc1)O2`, for which the growth is 10.1% with SR leukemia; 26% in the test with RPMI-8226 leukemia; -24.7% (active) in the test with OVCAR-8 ovarian; 75% in the test with OVCAR-5 ovarian; 9.29% (active) in the test with OVCAR-4 ovarian; 71.4% in the test with SK-OV-3 ovarian. Moreover, the growth in the test with IGROV1 ovarian is -48.2% (active); in the test with OVCAR-3 ovarian it was 26.8%; with HS 578T breast, 21%; in the test on NCI/ADR-RES ovarian it was -19.8% (active); in the test with T-47D breast, -22.8% (active); in the test with BT-549 breast, -3.52% (active). Also, the growth in the test with MDA-MB-435 melanoma is 19.7%; with SW-620 colon it was 33.9%; in the test with MCF7 breast, 17.5%; in the test on HCC-2998 colon, 63.6%; with KM12 colon, 17.8%; in the test on MDA-MB-468 breast, 0.644% (active).

As for `CC(C)Sc1nc(NCCc2c[nH]c3ccccc23)c(C#N)c(-c2ccc(F)cc2)n1`, the growth in the test with SR leukemia was -19.8% (active); in the test on RPMI-8226 leukemia, 14.1%; in the test with OVCAR-8 ovarian, 57.3%; in the test with OVCAR-5 ovarian, 81.9%; in the test on OVCAR-4 ovarian it was 59.1%; in the test on SK-OV-3 ovarian, 76.9%. For the same compound, the growth in the test on IGROV1 ovarian is 90.4%; in the test on OVCAR-3 ovarian it was 58.1%; with HS 578T breast, 43%; with NCI/ADR-RES ovarian, 29.5%; in the test on T-47D breast, 20.8%; with BT-549 breast, 65%. For the same compound, the growth is 58.7% with MDA-MB-435 melanoma; 6.5% (active) with SW-620 colon; 4.29% (active) in the test with MCF7 breast; 21.5% in the test on HCC-2998 colon; 15.7% in the test on KM12 colon; 2.22% (active) in the test on MDA-MB-468 breast.

Take `Cn1cc(-c2cc3nc(-c4cn(C)c5ncc(Br)cc45)cc(N)n3n2)c2ccccc21`: the growth is -20.7% (active) with SR leukemia; -2.62% (active) in the test on RPMI-8226 leukemia; -10.9% (active) in the test on OVCAR-8 ovarian; -49.5% (active) in the test on OVCAR-5 ovarian; 20% with OVCAR-4 ovarian; -24% (active) in the test on SK-OV-3 ovarian. Moreover, the growth in the test with IGROV1 ovarian was -23.8% (active); with OVCAR-3 ovarian, -18.5% (active); with HS 578T breast, -19.7% (active); in the test on NCI/ADR-RES ovarian, -23.5% (active); in the test with T-47D breast it was -40.9% (active); in the test with BT-549 breast, -73% (active). Further, the growth with MDA-MB-435 melanoma is -70.8% (active); with SW-620 colon, -48% (active); with HCT-116 colon it was -100% (active); in the test with HCC-2998 colon, -89% (active); in the test with KM12 colon it was -55.5% (active); with MDA-MB-468 breast, -78.9% (active).

Take `CC(=O)c1cccc(NC(=O)CCC(=O)NS(=O)(=O)c2ccc(C)cc2)c1`: the growth in the test on SR leukemia is 99.3%; with RPMI-8226 leukemia, 99.8%; in the test on OVCAR-8 ovarian it was 106%; with OVCAR-5 ovarian, 110%; in the test on OVCAR-4 ovarian, 118%; with SK-OV-3 ovarian, 99.6%. Further, the growth was 115% in the test on IGROV1 ovarian; 128% with OVCAR-3 ovarian; 111% with HS 578T breast; 112% with NCI/ADR-RES ovarian; 106% in the test with T-47D breast; 107% in the test with BT-549 breast. In addition, the growth in the test on MDA-MB-435 melanoma is 112%; in the test on SW-620 colon, 111%; with HCT-116 colon, 101%; in the test with HCC-2998 colon it was 117%; in the test on KM12 colon, 104%; in the test with MDA-MB-468 breast it was 122%.

Regarding `CCOC(=O)c1ccc(Nc2nc(NN)nc(-c3ccc(OC)cc3)c2C#N)cc1`, the growth was 97.2% with SR leukemia; 92% with RPMI-8226 leukemia; 116% in the test on OVCAR-8 ovarian; 104% in the test with OVCAR-5 ovarian; 104% with OVCAR-4 ovarian; 119% in the test with SK-OV-3 ovarian. For the same compound, the growth was 108% in the test with IGROV1 ovarian; 107% in the test on OVCAR-3 ovarian; 104% in the test on HS 578T breast; 113% with NCI/ADR-RES ovarian; 84.9% with T-47D breast; 116% with BT-549 breast. Also, the growth is 62.6% with MDA-MB-435 melanoma; 104% with SW-620 colon; 101% with HCT-116 colon; 81% with HCC-2998 colon; 93.9% in the test on KM12 colon; 119% in the test on MDA-MB-468 breast.
